Screening data as filed in PubChem BioAssay.
HT1080 IDH1KD tx = qHTS for induction of synthetic lethality in tumor cells producing 2HG: qHTS for the HT-1080-IDH1KD cell line; HT-1080 IDH1 knockdown viability, ATP luminescence, 48 h; Potency, µM (top dose mostly 46.1 µM), for the others: at the highest dose activity, negative = toxicity, hits mostly cytotoxic; hit rate 2% among 360,000;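 also: potency is read from the fitted curve at half-maximal effect; 0% = DMSO wells and -100% = cell-free medium wells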
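Using the IDH1-knockdown HT-1080 line run in the same batch and compound series as the NT line, viability after 48 h at 37 °C was determined by CellTiter-Glo luminescence and expressed as % activity.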
KB-3-1 tox = qHTS assay for MDR1-selective chemotherapeutics: Primary screen using the parental adenocarcinoma cell KB-3-1. KB-3-1 viability, CellTiter-Glo ATP luminescence, 72 h. Potency, µM (highest dose often 46.1 µM), actives largely listed as cytotoxic. hit rate 1.4% among 400,000. AID 1347075, 2019; also: potency is read from the fitted curve at half-maximal effect; nearly all actives have a fitted effect of over 60% in size
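Screening of KB-3-1 cells (DMEM, 10% FBS, phenol-red free) ran from lowest to highest compound concentration; after 72 h at 37 °C viability was read luminescently and curves fitted.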
HT1080NT lethal = qHTS for induction of synthetic lethality in tumor cells producing 2HG: qHTS for the HT-1080-NT fibrosarcoma cell line; HT-1080-NT fibrosarcoma viability, CellTiter-Glo ATP luminescence, 48 h; Potency, µM (top dose mostly 46.1 µM), for inactives: at the highest dose activity, negative = less viability, actives largely listed as cytotoxic; hit rate 1.6% among 360,000; AID 686970, 2013;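 also: NT is the 2HG producing partner of a matched IDH1 knockdown line; potency is read from the fitted curve at half-maximal effect; 0% = DMSO-treated cells and -100% = media-only wells without cells; nearly all actives have a fitted effect of over 55% in size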
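Viability by CellTiter-Glo luminescence after 48 h compound exposure at 37C of HT-1080-NT cells (750/well, RPMI, 5% FBS). % activity scaled between DMSO wells and medium-only wells, then curve-fitted and categorized by curve class.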
KB-V1 MDR tox = qHTS assay for MDR1-selective chemotherapeutics: Primary screen using the drug-selected MDR subline cells KB-V1; hit rate 3.4% among 400,000; KB-V1 MDR cells viability, CellTiter-Glo, 72 h; Potency, µM (doses to about 46.1 µM), usual class: cytotoxic; also: potency is read from the fitted curve at half-maximal effect; nearly all actives have a fitted effect of over 60% in size
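Drug-selected KB-V1 cells, grown in DMEM lacking phenol red with 10% FBS, receive compound titrations; after three days at 37 degrees C, surviving cell ATP is quantified by CellTiter-Glo luminescence and responses normalized and curve-fitted.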
IL-1B inflam inh = qHTS for Inhibitors of Inflammasome Signaling: IL-1-beta AlphaLISA Primary Screen; THP-1 LPS/ATP IL-1B secretion, AlphaLISA, 16 h; stronger effect = lower value; activity change, % at 57.5 µM; hit rate 4.7% among 360,000; in the data active = activity change below about -50%; inconclusive = mostly about -30% to -49%
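THP-1 cells pretreated 1 hr with compounds (up to 57.5 uM final), then stimulated with LPS (250 ng/mL final) plus ATP (1.25 mM final); secreted IL-1B measured by AlphaLISA after 16 hr, decreased signal indicating inhibition.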
* hit, by the source's call; [ ] = another dose, or the depositor's remark. This is a sample that favours compounds with a hit; in the whole collection about 8.8% have one here. Unless noted, calls follow the shape of the dose curve; as a rule, active = well fitted curve in the direction sought with a large enough effect; inconclusive = small, poorly fitted or top-dose-only effect, or another doubt; inactive = no such curve, though single readings can be large; an effect the other way counts as inactive or inconclusive. Unless noted, % is scaled to controls: 0 for no effect and ±100 for the full control effect.

How did CN(C)c1ccc(C(C[N+](=O)[O-])c2c(N)n(C)c(=O)n(C)c2=O)c(F)c1C#N (stereo not given) do in these assays?
HT1080 IDH1KD tx: inconclusive; KB-3-1 tox: inconclusive; HT1080NT lethal: inconclusive; KB-V1 MDR tox: inactive; IL-1B inflam inh: -63.3*

Results for COc1ccc(-n2c(-c3ccc(F)cc3)cn3c4c(=O)n(C)c(=O)n(C)c4nc23)cc1 ?
KB-3-1 tox: inactive; KB-V1 MDR tox: inactive

What do the screens show for `Nc1ncnc2c1C1(CCCCC1)Cc1ccccc1-2`?
HT1080 IDH1KD tx: -7.3%; KB-3-1 tox: inconclusive; HT1080NT lethal: 3.0%; KB-V1 MDR tox: 23.1µM*; IL-1B inflam inh: 0.0

What do the screens show for `O=S(=O)(Nc1ccc(-n2cnnn2)cc1)c1ccc(F)c(F)c1F`?
HT1080 IDH1KD tx: 0.0%; KB-3-1 tox: inactive; HT1080NT lethal: 0.4%; KB-V1 MDR tox: inactive; IL-1B inflam inh: 13.9

What do the screens show for `Cc1ccc(-n2c([C@@H]3C[C@H]3c3ccccc3)n[nH]c2=S)cc1`?
HT1080 IDH1KD tx: 13.6%; KB-3-1 tox: inactive; HT1080NT lethal: 8.0%; KB-V1 MDR tox: inconclusive; IL-1B inflam inh: 16.0

What do the screens show for `COc1ccc(C(=O)NC2CCCc3ccccc32)cc1[N+](=O)[O-]` (stereo not given)?
HT1080 IDH1KD tx: 14.6µM*; KB-3-1 tox: inconclusive; HT1080NT lethal: inconclusive; KB-V1 MDR tox: 5.8µM*; IL-1B inflam inh: 41.8

Results for CC(C)C[C@H](NC(=O)N1CCn2c1nc1ccccc12)C(=O)NCC1CCCO1 (stereo not given in full) ?
HT1080 IDH1KD tx: 28.0%; KB-3-1 tox: inactive; HT1080NT lethal: 25.5%; KB-V1 MDR tox: inactive; IL-1B inflam inh: -9.5

How did COc1cccc(N2CC(NS(=O)(=O)c3ccc4ccccc4c3)CC2=O)c1 (stereo not given) do in these assays?
HT1080 IDH1KD tx: -10.8%; KB-3-1 tox: inactive; HT1080NT lethal: -7.4%; KB-V1 MDR tox: inactive; IL-1B inflam inh: -25.7

How did Cc1ccc(C(=O)c2c3ccc(C(F)(F)F)cc3[n+]([O-])n2CCCN)cc1 do in these assays?
HT1080 IDH1KD tx: 1.5%; KB-3-1 tox: inactive; HT1080NT lethal: 2.2%; KB-V1 MDR tox: inactive; IL-1B inflam inh: -52.8*

Results for Cc1ccccc1C(=O)Nc1cc2c(cc1N1CCCCC1)n(C)c(=O)n2C ?
KB-3-1 tox: inactive; KB-V1 MDR tox: inactive

How did C=CCn1c(Sc2ccccc2)nc2c1c(=O)[nH]c(=O)n2C do in these assays?
HT1080 IDH1KD tx: -1.9%; KB-3-1 tox: 7.31µM*; HT1080NT lethal: -2.1%; KB-V1 MDR tox: 2.31µM*; IL-1B inflam inh: -3.0

How did COc1ccc(NC(=O)CCC2CCCCC2)cc1S(=O)(=O)N1CCCCC1 do in these assays?
HT1080 IDH1KD tx: -21.6%; KB-3-1 tox: 5.17µM*; HT1080NT lethal: 3.1%; KB-V1 MDR tox: 3.26µM*; IL-1B inflam inh: -19.9

How did CC(=O)O[C@@H](Cc1ccc(O)cc1)C(=O)CC(C)C do in these assays?
HT1080 IDH1KD tx: -3.5%; KB-3-1 tox: inactive; HT1080NT lethal: 2.6%; KB-V1 MDR tox: inactive; IL-1B inflam inh: 33.5

How did CCCN(CCC)CCN1C(=O)C2C(C(=O)Nc3ccc(C)cc3)C3C=CC2(O3)C1C(=O)NC1CCCCC1 (stereo not given) do in these assays?
HT1080 IDH1KD tx: -3.3%; KB-3-1 tox: inactive; HT1080NT lethal: -4.8%; KB-V1 MDR tox: inactive; IL-1B inflam inh: inconclusive

Results for COc1ccc(-c2csc(Nc3cccc(C)n3)n2)cc1 ?
HT1080 IDH1KD tx: -19.3%; KB-3-1 tox: inconclusive; HT1080NT lethal: -18.9%; KB-V1 MDR tox: inconclusive; IL-1B inflam inh: -6.4

What do the screens show for `COc1ccc(C(=O)Nc2cccc(OC(=O)c3ccc(C)c(C)c3)c2)cc1`?
HT1080 IDH1KD tx: -14.6%; KB-3-1 tox: inactive; HT1080NT lethal: -24.4%; KB-V1 MDR tox: inactive; IL-1B inflam inh: 0.0

Results for Cc1ccc(C(=O)Nc2cccnc2Oc2ccc(Cl)cc2)cc1 ?
HT1080 IDH1KD tx: -7.0%; KB-3-1 tox: inactive; HT1080NT lethal: -2.7%; KB-V1 MDR tox: inactive; IL-1B inflam inh: -62.2*

What do the screens show for `CCCCc1ccc(NC(=O)CSc2nc(=O)n(CCN(C)C)c3c2CCC3)cc1`?
HT1080 IDH1KD tx: 14.6µM*; KB-3-1 tox: inconclusive; HT1080NT lethal: 20.6µM*; KB-V1 MDR tox: inactive; IL-1B inflam inh: -72.3*

Results for O=C(Nc1ccccc1Cl)c1ccc(C(=O)Nc2ccccc2Cl)cc1 ?
HT1080 IDH1KD tx: -3.7%; KB-3-1 tox: inactive; HT1080NT lethal: -1.8%; KB-V1 MDR tox: inactive; IL-1B inflam inh: 1.2

Results for CCc1ccccc1NC(=O)CN(C)C(=O)CSc1nnc(Nc2cccc(C)c2C)s1 ?
HT1080 IDH1KD tx: 0.8%; KB-3-1 tox: inactive; HT1080NT lethal: 8.5%; KB-V1 MDR tox: 18.4µM*; IL-1B inflam inh: inconclusive

What do the screens show for `CC(C)c1csc(CN2CCC(CO)(Cc3cccc(F)c3)CC2)n1`?
HT1080 IDH1KD tx: -14.4%; KB-3-1 tox: inconclusive; HT1080NT lethal: 0.0%; KB-V1 MDR tox: inconclusive; IL-1B inflam inh: -59.0*

Results for COc1ccc(NS(=O)(=O)c2ccc3c(c2)CCCN3C(=O)C2CCC2)cc1OC ?
KB-3-1 tox: 2.59µM*; KB-V1 MDR tox: inconclusive

What do the screens show for `C(=N\Nc1nc(Nc2ccccc2)nc(N2CCOCC2)n1)/c1c[nH]c2ccccc12`?
HT1080 IDH1KD tx: inconclusive; KB-3-1 tox: inconclusive; HT1080NT lethal: inconclusive; KB-V1 MDR tox: 23.1µM*; IL-1B inflam inh: -80.8*

What do the screens show for `CCC(=O)Nc1cccc(NC(=S)NC(=O)c2ccccc2C)c1`?
HT1080 IDH1KD tx: -0.5%; KB-3-1 tox: inactive; HT1080NT lethal: 8.8%; KB-V1 MDR tox: inactive; IL-1B inflam inh: -18.7

What do the screens show for `CC1CCC(C(C)C)C2=C1C(C#N)(C#N)C(C#N)(C#N)C(c1ccccc1)N2` (stereo not given)?
HT1080 IDH1KD tx: 0.0%[9.24 µM]; KB-3-1 tox: inactive; HT1080NT lethal: -25.6%; KB-V1 MDR tox: inactive; IL-1B inflam inh: -86.4*

What do the screens show for `Cc1ccc(-c2c3c(nc4sc(C(N)=O)c(N)c24)CCC3)cc1`?
HT1080 IDH1KD tx: inconclusive; KB-3-1 tox: inactive; HT1080NT lethal: -21.0%; KB-V1 MDR tox: inconclusive; IL-1B inflam inh: -19.3

How did c1ccc(CN2CCC3CC2c2c3cccc2N2CCOCC2)cc1 (stereo not given) do in these assays?
HT1080 IDH1KD tx: 10.2%; KB-3-1 tox: inactive; HT1080NT lethal: -0.4%; KB-V1 MDR tox: inactive; IL-1B inflam inh: 27.6

What do the screens show for `CN(CCc1ccccc1)C(=O)c1cccc(NC(=O)Cc2cccc(NC(=O)C3CCN(C(=O)c4ccccc4)CC3)c2)c1`?
HT1080 IDH1KD tx: -4.7%; KB-3-1 tox: inactive; HT1080NT lethal: -3.0%; KB-V1 MDR tox: inactive; IL-1B inflam inh: -5.4

How did CC(C)(O)C#Cc1ccc(CN2CCC(n3nccc3NC(=O)C3CC3)CC2)cc1 do in these assays?
HT1080 IDH1KD tx: 10.8%; KB-3-1 tox: inactive; HT1080NT lethal: 11.0%; KB-V1 MDR tox: inactive; IL-1B inflam inh: -7.3
